Source: PubChem BioAssay (Broad Institute)
Casp6 inh – inhibitors of human caspase-6 | P55212 | purified caspase-6, Z-VEID-R110 cleavage fluorescence | inhibition, % at 12.5 µM | 0.53% of 350,000 active;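 active = mean inhibition across replicates at least about 35%, with every replicate also reaching that limit, limit read from the data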;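 also: 0% = median of neutral control wells and 100% = no fluorescence left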
Target sequence (P55212 24-179 limits assumed): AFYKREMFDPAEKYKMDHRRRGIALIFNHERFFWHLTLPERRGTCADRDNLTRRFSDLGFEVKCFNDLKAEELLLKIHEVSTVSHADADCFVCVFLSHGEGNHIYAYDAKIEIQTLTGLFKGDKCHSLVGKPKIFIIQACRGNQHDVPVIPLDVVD
Target sequence (P55212 194-293 limits assumed): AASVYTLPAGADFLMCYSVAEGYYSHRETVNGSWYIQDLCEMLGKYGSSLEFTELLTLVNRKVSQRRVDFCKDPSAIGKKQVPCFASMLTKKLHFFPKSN
FGF22 binding – FGF22 (human) thermal shift binding; 1.5% of 340,000 active; activity (Tm shift, normalised), % at 9.99 µM; Q9HCT0; recombinant FGF22 thermal shift, SYPRO orange fluorescence; percent of sucrose octasulfate shift, DMSO zero;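 active = mean Tm shift, scaled 0 neutral to 100 positive control, at about 1.3% or above, every replicate too, limit read from the data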
Target sequence (Q9HCT0 whole entry, looked up): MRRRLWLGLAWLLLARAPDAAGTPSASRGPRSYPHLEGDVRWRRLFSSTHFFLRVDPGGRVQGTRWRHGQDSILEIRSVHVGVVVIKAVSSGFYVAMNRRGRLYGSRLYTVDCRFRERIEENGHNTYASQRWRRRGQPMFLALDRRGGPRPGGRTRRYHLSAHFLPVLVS
ERAP1 inh – inhibitors of human ERAP1 aminopeptidase; 0.15% of 340,000 active; AID 652197; Q9NZ08; recombinant ERAP1, Leu-AMC fluorescence, 60 min; inhibition, % at 10.7 µM;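 active = mean replicate inhibition of at least 30%, or all replicates individually reaching that 30% level; inactive = mean below 30% and not every replicate reaching it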;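 also: 0% = neutral control wells and 100% = L-leucinethiol positive control wells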
SIRT5 block – inhibitors of human sirtuin-5 desuccinylase; Q9NXA8; Purified SirT5, succinyl-peptide AMC, trypsin-coupled fluorescence; inhibition, % at 15 µM; 1.1% of 330,000 active; in the data active = inhibition above about 15%
Active calls of the source: *; nt = no result given. Most compounds without a hit are left out; they make up all but 3.1% or so of the library.

SMILES	Casp6 inh	FGF22 binding	ERAP1 inh	SIRT5 block
C[C@H]1CN([C@@H](C)CO)C(=O)CCCn2cc(nn2)CO[C@H]1CN(C)Cc1ccc(C(F)(F)F)cc1	-1	0	1	2
COC(=O)N/N=C/c1cn(Cc2ccc(Cl)cc2Cl)c2ccccc12	0	0	5	20*
C[C@H]1CN([C@@H](C)CO)C(=O)c2cc(NC(=O)Nc3cccc4ccccc34)ccc2O[C@@H]1CN(C)Cc1ccc(C(=O)O)cc1	-2	0	-1	-1
Cc1cc(C)c(NC(=O)c2ccccc2C(=O)c2ccccc2)c(C)c1	-1	43*	-5	-2
COc1ccc(S(=O)(=O)N(C)C[C@@H]2OCCCC[C@@H](C)Oc3ccc(NC(=O)Nc4ccc(F)cc4)cc3C(=O)N([C@H](C)CO)C[C@@H]2C)cc1	2	0	-1	13
O=C(O)c1ccccc1CSc1nc2ccccc2n1Cc1ccccc1C(=O)O	0	44*	5	-1
COCC(=O)N1[C@H](CO)[C@H](c2ccccc2)[C@@H]1CNC(=O)c1ccccn1	-1	-1	1	15*
C[C@H](CO)N1C[C@H](C)[C@@H](CN(C)C(=O)Nc2ccc3c(c2)OCO3)Oc2c(NC(=O)C3CCOCC3)cccc2C1=O	-3	0	2	-3
CCCC(=O)Nc1ccc2c(c1)C(=O)N(C)[C@@H]1CC[C@@H](CC(=O)NCC3CCCCC3)O[C@H]1CO2	0	0	2	-1
C[C@H](CO)N1C[C@H](C)[C@@H](CN(C)S(=O)(=O)c2ccc(F)cc2)Oc2ccc(NS(C)(=O)=O)cc2CC1=O	44*	0	3	-3
Cc1nn(-c2ccccc2)c(N)c1-c1ccccc1	nt	0	-2	-2
COc1ccc(S(=O)(=O)N2CC[C@H]3[C@H](CO)Nc4ccc(C#Cc5cccnc5)cc4[C@H]32)cc1	0	0	-1	10
Cc1ccc(OCCC(=O)Nc2ccc(S(=O)(=O)N3CCCC3)cc2)cc1	2	0	2	0
O=C(O)/C=C/C(=O)Nc1nccs1	4	0	5	1
CC(C)CC(=O)N1CCN(S(=O)(=O)c2ccc(Cl)cc2)CC1	0	43*	-1	-3
CCC(=O)N(Cc1cc(=O)[nH]c2ccccc12)c1ccccc1OC	4	0	-1	0
O=C(CCC(=O)Nc1cccc(Cl)c1)N/N=C/c1cc([N+](=O)[O-])ccc1O	2	0	12	15*
CC1CC(OCC(O)C[N+]2(C)CCOCC2)CC(C)(C)C1 (stereo not given)	0	0	109*	-2
CN(C)/C=C/c1oc2ccc(O)cc2c1[N+](=O)[O-]	21	0	9	24*
C=C1[C@H](C)CN[C@H]1CCO	43*	0	0	-1
CCC(=O)c1ccc(OCc2ccc(C#N)cc2)cc1	-1	0	5	0
OC[C@H]1[C@H]2c3ccccc3NC[C@H]2N1Cc1ccccc1Cl	1	0	2	1
O=C(CCc1ccco1)CCc1ccco1	76*	0	0	0
O=C(Nc1ccccc1)c1cc2n(n1)C(C(F)(F)F)CC(C1CC1)N2 (stereo not given)	-2	43*	-2	3
O=C1c2ccccc2CCC12OC2c1ccc([N+](=O)[O-])cc1 (stereo not given)	-1	44*	3	nt
SMILES	Casp6 inh	FGF22 binding	ERAP1 inh	SIRT5 block
CO[C@@H]1CN(C)C(=O)c2ccc(NS(=O)(=O)c3ccccc3)cc2OC[C@H](C)N(Cc2cccnc2)C[C@@H]1C	2	0	-3	8
COC(=O)[C@H](CCSC)NC(=O)Nc1cc(OC)cc(OC)c1	-1	0	-2	-2
CCCNC(=O)C[C@H]1CC[C@@H]2[C@H](COC[C@@H](O)CN2C(=O)Nc2ccc3c(c2)OCO3)O1	-1	0	2	-3
C/C=C/c1cnc2c(c1)C(=O)N([C@@H](C)CO)C[C@H](C)[C@@H](CN(C)C(=O)Nc1ccc(F)cc1)O2	4	0	-4	16*
COc1cccc(NC(=O)CSc2cccc[n+]2[O-])c1	-2	1	1	-4
CC(=O)c1c(C)[nH]c(C(=O)Nc2ccc(Cl)cc2)c1C	4	0	0	0
COCC(=O)N1C[C@@H]2[C@H](c3ccccc31)[C@H](CO)N2Cc1cc(F)ccc1F	1	nt	0	20*
C[C@H](O)C#Cc1ccc([C@H]2[C@@H](CO)N3CCCCN(C(=O)c4ccc(F)cc4)C[C@H]23)cc1	-3	0	4	-2
C[C@@H]1CN([C@@H](C)CO)C(=O)Cc2cc(NC(=O)c3ccncc3)ccc2O[C@@H]1CN(C)Cc1ccc(C(=O)O)cc1	2	0	0	0
COc1ccccc1C#Cc1ccc2c(c1)[C@H]1[C@H](CCN1S(=O)(=O)c1cccc(C)c1)[C@H](CO)N2	-1	0	1	13
COc1ccc(Oc2ccc(/C=N/NC(=O)c3cccnc3)cc2[N+](=O)[O-])cc1	1	43*	-2	-22
Cc1cccc(C(=O)NCC(=O)N2CCN(c3ccc(Cl)cc3)CC2)c1	-3	0	-1	-5
COc1ccc(CCC(=O)O)c(C(CC(=O)O)C(=O)O)c1OS(=O)(=O)c1ccc(C)cc1 (stereo not given)	-3	1.6*	-1	nt
O=C(O)c1ccccc1C(=O)Nc1n[nH]c(=S)s1	-1	-1	79*	1
COc1ccccc1C(=O)N/N=C/c1ccc2c(c1)OCO2	0	0	-1	3
COCC#Cc1cnc2c(c1)C(=O)N([C@@H](C)CO)C[C@@H](C)[C@H](CN(C)C(=O)C1CCC1)O2	1	0	2	2
Cc1[nH]c2ccc(F)cc2c1CCN(Cc1ccco1)C(=S)NC(C)(C)C	-2	43*	4	-2
C[C@@H]1CCCCO[C@@H](CN(C)S(C)(=O)=O)[C@H](C)CN([C@@H](C)CO)C(=O)c2cc(NC(=O)c3ccncc3)ccc2O1	nt	0	nt	nt
CNS(=O)(=O)c1ccc(NC(=O)c2cnn3c(C(F)F)cc(-c4ccccc4)nc23)cc1	1	43*	0	-3
CCCCOc1ccc(S(=O)(=O)NNC(=O)c2cc3ccccc3o2)cc1	3	-1	-1	31*
O=C(NC1=NCCS1)c1ccc(Cl)c(S(=O)(=O)N2CCOCC2)c1	3	43*	2	-7
Cc1cccc(C)c1NC(=O)CN(C)C(=O)CCc1nc2sc3c(c2c(=O)[nH]1)CCCC3	12	0	-1	2
Cc1cc(/C=C2/NC(=O)N(Cc3ccccc3F)C2=O)c(C)n1C(C)C	1	0	3	112*
COc1cc(C(C)=O)ccc1OCc1cn(CC(=O)c2ccc(O)cc2)nn1	12	0	-2	21*
CO[C@@H]1CN(C)C(=O)c2ccc(NC(=O)NC(C)C)cc2OC[C@@H](C)N(Cc2ccccc2)C[C@@H]1C	nt	0	-3	18*
